Source: PubChem BioAssay (several laboratories)
Shown are actives, neighbours in structure and some others; about 2.9% of the full set was active somewhere.
Granule exo inh: LAMP-1 surface exposure blockers, TALL-104 cells – cell-based, flow cytometry, MLPCN library, primary screen | TALL-104 LAMP-1 surface exposure; cells stimulated with thapsigargin and PMA | inhibition, % at 10 µM | hit rate 0.66% among 360,000;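 active means inhibition above about 55%, limit read from the data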
PP1 counter: PP1-alpha phosphatase inhibitors, primary screen, counter-screen for PP5 inhibitor project, biochemical, fluorescence, OMFP substrate, single point; Serine/threonine-protein phosphatase PP1-alpha catalytic subunit (Homo sapiens), P62136; hit rate 0.9% among 320,000; inhibition, % at 6.7 µM; purified PP1alpha;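 active means inhibition above the mean inhibition of all tested compounds plus 3 SD, computed separately for each screening campaign, cut at about 15% in these data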
Beta2AR agonist: beta2AR agonists driving receptor internalization, primary screen, cell-based, FAP fluorogen, flow cytometry; Am2.2-beta2AR cells; hit rate 0.43% among 340,000; Beta-2 adrenergic receptor (Homo sapiens), P07550; response, % (no concentration beside the values);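 active means response above a set limit, near 3 SD of response in nonfluorescent compounds, cut at about 42% in these data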
NadD block: inhibitors of S. aureus NadD, primary screen, biochemical, colorimetric, uHTS | inhibition, % at 20 µM | purified NadD enzyme, colorimetric absorbance read-out | hit rate 0.78% among 360,000; in the data active means inhibition above about 26%
GRK2 inh: compounds blocking aptamer binding on GRK2 – biochemical, human GRK2, bead flow cytometry, HTS, primary screen; Beta-adrenergic receptor kinase 1 (Homo sapiens), P25098; FAM-aptamer displacement from GRK2; inhibition of aptamer binding, % at 10 µM; hit rate 0.59% among 330,000; AID 488847, 2010;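 active means inhibition of aptamer binding above 40%, roughly 3 SD of noise, on plates passing a quality check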;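 further: median bead fluorescence of bound FAM aptamer so fluorescent compounds give negative values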
Target sequence (P25098 whole entry, looked up): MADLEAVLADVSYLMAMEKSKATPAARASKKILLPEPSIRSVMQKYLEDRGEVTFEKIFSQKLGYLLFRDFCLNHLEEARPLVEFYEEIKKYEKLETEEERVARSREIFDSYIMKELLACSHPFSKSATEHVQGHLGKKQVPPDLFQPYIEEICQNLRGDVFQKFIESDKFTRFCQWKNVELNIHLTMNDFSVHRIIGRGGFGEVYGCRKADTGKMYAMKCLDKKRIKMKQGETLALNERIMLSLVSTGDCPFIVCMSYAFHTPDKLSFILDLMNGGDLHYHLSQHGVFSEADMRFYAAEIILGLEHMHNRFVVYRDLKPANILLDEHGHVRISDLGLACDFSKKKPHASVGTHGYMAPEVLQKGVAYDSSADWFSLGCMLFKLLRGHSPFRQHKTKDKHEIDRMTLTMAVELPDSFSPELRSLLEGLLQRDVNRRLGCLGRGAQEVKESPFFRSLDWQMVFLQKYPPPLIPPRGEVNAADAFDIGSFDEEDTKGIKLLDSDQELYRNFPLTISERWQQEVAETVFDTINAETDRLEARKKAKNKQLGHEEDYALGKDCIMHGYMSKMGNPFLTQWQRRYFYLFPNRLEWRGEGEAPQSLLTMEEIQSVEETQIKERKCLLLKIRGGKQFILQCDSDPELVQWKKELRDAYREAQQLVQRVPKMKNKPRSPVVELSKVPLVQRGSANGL
Starred values were filed as active, the others as inactive; i = inactive; / = no result given.

SMILES | Granule exo inh | PP1 counter | Beta2AR agonist | NadD block | GRK2 inh
Nc1nnc(SCC(=O)N2CCN(c3cccc(Cl)c3)CC2)n1-c1ccccc1 | 0 | -4 | -1 | 7 | 2
Cc1ccc(-n2nc3c(c2NC(=O)c2cccs2)CS(=O)(=O)C3)cc1 | 2 | 0 | 0 | -2 | 1
Cc1ccc2c(c1)C(=O)N1[C@H]3c4ccccc4OC[C@@H]3[C@H](c3ccccc3)[C@]1(C)C(=O)N2 | -7 | / | 6 | 0 | 93*
Cc1ccc(NCc2cccc(B(O)O)c2)cc1 | -4 | / | 3 | 0 | /
CN1CCN(c2nc(-c3ccc(Cl)cc3)nc3ccccc23)CC1 | 44 | / | 5 | -12 | /
CCCOc1ccccc1-n1sc2c(c1=S)-c1cc(OC)cc3c1N(C(=O)C3=O)C2(C)C | -2 | 17* | 9 | 17 | 3
NS(=O)(=O)c1ccc(N=Nc2c(=O)[nH]n3c(=O)c4c([nH]c23)CCCC4)cc1 | 2 | 4 | 1 | 1 | 0
Cc1c(/C=N/Nc2nc3ccccc3[nH]2)c2ccccc2n1C | 85* | 13 | 12 | 10 | 0
CN(CC(=O)Nc1ccc(Cl)cc1)C(=O)CCc1nc2sc3c(c2c(=O)[nH]1)CCCC3 | -1 | -1 | 3 | 9 | 34
CC(O)CNCCCOc1ccc(Cl)cc1C(C)(C)C (configuration not stated) | 11 | -5 | 30 | -5 | 0
Cc1c(Br)c([N+](=O)[O-])nn1CC(=O)Nc1ccc(C(C)C)cc1 | -2 | 4 | 18 | -6 | 0
Cc1cccc(N/C(N)=N/c2nc(C)c(Cc3ccccc3)c(=O)[nH]2)c1 | 0 | -5 | -1 | 8 | 0
COC(CNS(=O)(=O)c1ccc(S(=O)(=O)NC2CC2)cc1)OC | -5 | / | 1 | -1 | 1
O=C(COC(=O)COc1ccc(Cl)cc1Br)NC1CCCC1 | -1 | / | / | -5 | /
Cn1c(=O)c(C#N)c(-c2ccc(F)cc2)c2cc(C(=O)c3cc(Cl)cc(Cl)c3O)cnc21 | 10 | 13 | 24 | 24* | 1
C[C@H]1CCCCO[C@@H](CN(C)S(=O)(=O)c2ccc(F)cc2)[C@@H](C)CN([C@@H](C)CO)C(=O)c2cc(NC(=O)Nc3ccc4c(c3)OCO4)ccc2O1 | 6 | / | / | 8 | /
Cc1cc(C)n(CCNC(=O)[C@H]2O[C@@H](n3ccc(=O)[nH]c3=O)[C@H](O)[C@@H]2O)n1 | -6 | / | / | -3 | /
Cc1ccc2c(c1)C1C=CCC1C(C(=O)O)N2 (configuration not stated) | / | 20* | / | / | 68*
Oc1cccc2ccc(/C=C/c3ccccc3Br)nc12 | -9 | 16* | 8 | 2 | 0
O=C1C(Cl)=C(N2CCN(c3ccccc3[N+](=O)[O-])CC2)C(=O)c2ccccc21 | 47 | 9 | 81* | 10 | 0
Cc1c(C)n(C)c2ccc(C(=O)NCCCN3CCCC3)cc12 | -2 | -2 | -1 | 3 | 0
CCCNC(=O)c1ccc(N2CCC3(CC2)CC(c2cccc(Br)c2)=NO3)c(NC(=O)c2ccccc2)c1 | -1 | 16* | -2 | 15 | /
O=c1ccc(-c2nc3ccccc3n2C(CCc2ccccc2)c2nc3ccccc3[nH]2)c[nH]1 (configuration not stated) | -1 | / | / | / | /
C=CCC[C@H](Cc1ccc(F)cc1)C(=O)OC[C@H](C)NC(=O)[C@@H](CC=C)CC(=O)N[C@H](CO)Cc1ccccc1 | 3 | / | -1 | -7 | 0
COc1cc(/C=C2\COC/C(=C\c3ccc(O)c(OC)c3)C2=O)ccc1O | 64* | 0 | 28 | 1 | 0
SMILES | Granule exo inh | PP1 counter | Beta2AR agonist | NadD block | GRK2 inh
Cc1cn([C@H]2C[C@H](O)[C@@H](/C=C/C(=O)NCCN3CCCCC3)O2)c(=O)[nH]c1=O | 2 | / | / | -2 | /
COc1ccc(C(=O)/C=C/C(=O)N(CC(=O)NC2CCCCC2)Cc2cccs2)c(O)c1 | 53 | 6 | 115* | -6 | 0
CC(C)c1ccc(CC(=O)N2CCC2(C)C(=O)NS(=O)(=O)c2cccc(C#N)c2)cc1 (configuration not stated) | 0 | / | / | -6 | /
COc1ccccc1NC(=O)c1cc2cc(Br)ccc2cc1O | -3 | 3 | 30 | 30* | 4
COc1ccccc1-n1c(SCC(=O)Nc2ccc(C)cc2)nc(O)cc1=O | 3 | 12 | -8 | 6 | 0
O=c1oc(-c2ccccc2)cc(Cl)c1Cl | -30 | 5 | 51* | -6 | 0
NS(=O)(=O)c1ccc(CCNC(=O)C2CC(=O)N(Cc3ccccc3Cl)C2)cc1 (configuration not stated) | -5 | 1 | 6 | 3 | 0
Cc1cc(NS(=O)(=O)c2ccc(Nc3nc(-c4sc(N)nc4C)cs3)cc2)no1 | 9 | 9 | 4 | 37* | 1
CC(=O)N(c1ccc(C)cc1)c1nc(C)cc(C)c1C#N | -2 | -3 | -2 | -5 | 3
COc1ccc2nc(Cl)c(/C=N/Nc3ccccn3)cc2c1 | -3 | 16* | 5 | -1 | 0
Cc1ccc(S(=O)(=O)N2CCCCC2CCNC(=O)C(=O)NCC2CCCO2)cc1 (configuration not stated) | -2 | 17* | 6 | -3 | 0
CCOC(=O)CC1(C)Oc2cc(Cl)ccc2N1S(=O)(=O)c1ccc(C)cc1 (configuration not stated) | 1 | / | / | / | /
Cc1ccc(C(C)C)c(OCc2ccc(C(=O)N/N=C/c3ccc(O)c(O)c3)cc2)c1 | 14 | 4 | 12 | 34* | 0
O=c1oc2ccc3ccccc3c2cc1-c1nnc(-c2ccccc2)o1 | 1 | -4 | 17 | 26 | 0
N#C/C(=C\c1ccc(OC(=O)c2ccc(Cl)s2)cc1)c1nc2ccccc2[nH]1 | 0 | 11 | -27 | 22 | 81*
Cc1ccc(S(=O)(=O)C2(C(=O)NC3CCCCC3C)CC2)cc1 (configuration not stated) | -3 | -2 | 1 | 3 | 0
Cc1ccc(-c2ccc(/C=C3\SC(N4CCOCC4)=NC3=O)o2)cc1 | 60* | 4 | 3 | -5 | 0
CC(C)(C)OC(=O)NCC12C=CC(O1)C1C(=O)N(Cc3ccccc3)C(=O)C12 (configuration not stated) | 85* | 0 | 6 | 3 | 0
COCCCn1c(SCC(=O)N2CCOCC2)nc2cc(Cl)ccc2c1=O | -1 | -2 | 2 | 1 | 0
O=C1/C(=C\c2ccc(Br)cc2)SC(=S)N1NS(=O)(=O)c1ccccc1 | 57* | 2 | 8 | 18 | 0
CC(C)c1nc2sc3c(SCC(=O)NCc4ccco4)ncnc3c2c2c1CCC2 | 10 | 10 | 2 | 46* | 5
O=S(=O)(c1ccccc1)N1N=C(c2cccs2)CC1c1cccc(O)c1 (configuration not stated) | -1 | -3 | 16 | -3 | 4
